Laboratory results as given in PubChem BioAssay (NCATS).
Inconclusive results are not listed. Where a call stands in place of a potency, no number is given. Calls of active or inactive are those of the source. Calls follow the shape of the dose curve; as a rule, active = well fitted curve in the direction sought with a large enough effect; inconclusive = small, poorly fitted or top-dose-only effect, or another doubt; inactive = no such curve, though single readings can be large; an effect the other way counts as inactive or inconclusive.

What was measured:
[1] = qHTS assay for measurement of the activity of small molecule inhibitors on Zika virus induced Caspase-3 activity in human iPSC derived neural progenitor cells (hNPCs) (AID 1224857); settings: hNPCs ZIKV-induced caspase-3/7, Caspase-Glo luminescence, 6 h; series mostly up to 45.7 µM; also: nearly all actives have a fitted effect of over 65% in size
How it was run: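 In medium with heparin 2 ug/ml and cyclopamine 2 uM, hNPCs (350 cells/well) received compound for one hour and then Zika virus at 2 FFU/cell; caspase activity was measured by Caspase-Glo 3/7 luminescence 6 h post-infection.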

[2] = qHTS assay for measurement of the activity of small molecule inhibitors on Zika virus induced Caspase-3 activity in human astrocytoma cells (AID 1224859); settings: SNB-19 ZIKV-induced caspase-3/7, luminescence, 6 h; series mostly up to 45.7 µM
How it was run: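 A cell-based luminescent caspase-3/7 assay used SNB-19 cells infected with ZIKV (2 FFU/cell) for 6 h following 1 h compound pretreatment.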

[3] = qHTS assay to identify small molecule inhibitors of chordoma cells - UCH-1 (AID 1259355); settings: UCH-1 chordoma viability, CellTiter-Glo, 48 h, combination, with auranofin plus four topoisomerase inhibitors; series mostly up to 46.1 µM; also: nearly all actives have a fitted effect of over 55% in size
How it was run: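 Seed 800 cells per well; incubate overnight at 37 C, 5% CO2. Add test compounds (15 concentrations), then the auranofin–topoisomerase-agent combination. Incubate 48hr, add CellTiter-Glo, wait 30min, read luminescence.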

[4] = Identifying Small Molecule Inhibitors of Pancreatic Cancer Stem Cells (A278, Adherent) (AID 1259361); settings: series mostly up to 46.1 µM;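 also: viability read after 48 h compound exposure; nearly all actives have a fitted effect of over 35% in size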
How it was run: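 Pre-formed 14-day tumor spheroids or adherent cells dosed and incubated 48 h, 37C, 5% CO2. Viability assessed by CellTiter-Glo.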

[5] = Identifying Small Molecule Inhibitors of Pancreatic Cancer Stem Cells (Panc1, Adherent) (AID 1259362); settings: Potency: viability; series mostly up to 46.1 µM; also: potency is read from the fitted curve at half-maximal effect
How it was run: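 Spheroids grown 14 days in stem cell media on hydrogel-coated nonadherent plates; 2D lines seeded directly. Compounds added after 4 h attachment, 48 h at 37C, 5% CO2; CellTiter-Glo luminescence normalized to DMSO (no inhibition) and no-cell wells (full inhibition).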

[6] = NS1 protein of Zika virus - qHTS assay to identify small molecule inhibitors in human HEK 293 cells (AID 1347053); settings: HEK293 ZIKV MR766 infection, NS1 TR-FRET, 24 h; series mostly up to 46.1 µM; also: nearly all actives have a fitted effect of over 55% in size
How it was run: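 Following 20 h seeding, HEK 293 cells took compound, then 1 h later ZIKV MR766 (MOI = 0.5). Incubation ran 24 h at 37 C before TR-FRET detection of NS1; a drop in signal indicates inhibition.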

[7] = qHTS assay to identify small molecule inhibitors of chordoma cells - UCH-2 (AID 1259356); settings: UCH-2 chordoma viability, CellTiter-Glo ATP luminescence, 48 h; series mostly up to 46.1 µM
[8] = P-glycoprotein substrates identified in KB-8-5-11 adenocarcinoma cell line, qHTS therapeutic library screen (AID 1346987); settings: KB-8-5-11 (P-gp overexpressing) viability, CellTiter-Glo, 72 h; series mostly up to 44.5 µM; also: nearly all actives have a fitted effect of over 65% in size
How it was run: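 KB-8-5-11, a colchicine-selected P-gp-overexpressing KB-3-1 subline, was grown without colchicine for the assay. Cells were seeded at 500 cells/well, dosed in concentration-response and incubated 72 h at 37 degree C, 5% CO2. Viability was read by CellTiter-Glo luminescence.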

Row | Compound | outcome [1] | outcome [2] | Potency [3] | IC50 (viability decrease) [4] | Potency [5] | Potency [6] | outcome [7] | Potency [8]
1 | O=C1Nc2ccc(Cl)cc2[C@@](C#CC2CC2)(C(F)(F)F)O1 | inactive | inactive | inactive | 48.1 µM (active) | 48.1 µM (active) | inactive |  | 
2 | NCC(=O)CCC(=O)O | inactive | inactive | inactive |  |  | inactive | inactive | inactive
3 | COc1ccccc1O | inactive | inactive | inactive |  |  | inactive | inactive | inactive
